Consider ten molecules from ChEMBL document CHEMBL3988442, “University of Dundee, Small-Polar-MMV Screening Library” (2021).

For some assays here: Measured potencies and affinities stand elsewhere.

Holding throughout (set-up): scale not given: direction of the effect not stated beside the values
For experiment [1], the target named is Protein translocase subunit SecA (Escherichia coli (strain K12)) (UniProt P10408). Put plainly: Assay to Identify E. coli SecA ATPase Inhibitors. Format: functional. Conditions: 30 µM.
Experiment [2] addresses T1, Ubiquitin-activating enzyme e1, putative (Leishmania donovani (strain BPK282A1)) (UniProt E9BSI1).
T1 sequence (whole entry): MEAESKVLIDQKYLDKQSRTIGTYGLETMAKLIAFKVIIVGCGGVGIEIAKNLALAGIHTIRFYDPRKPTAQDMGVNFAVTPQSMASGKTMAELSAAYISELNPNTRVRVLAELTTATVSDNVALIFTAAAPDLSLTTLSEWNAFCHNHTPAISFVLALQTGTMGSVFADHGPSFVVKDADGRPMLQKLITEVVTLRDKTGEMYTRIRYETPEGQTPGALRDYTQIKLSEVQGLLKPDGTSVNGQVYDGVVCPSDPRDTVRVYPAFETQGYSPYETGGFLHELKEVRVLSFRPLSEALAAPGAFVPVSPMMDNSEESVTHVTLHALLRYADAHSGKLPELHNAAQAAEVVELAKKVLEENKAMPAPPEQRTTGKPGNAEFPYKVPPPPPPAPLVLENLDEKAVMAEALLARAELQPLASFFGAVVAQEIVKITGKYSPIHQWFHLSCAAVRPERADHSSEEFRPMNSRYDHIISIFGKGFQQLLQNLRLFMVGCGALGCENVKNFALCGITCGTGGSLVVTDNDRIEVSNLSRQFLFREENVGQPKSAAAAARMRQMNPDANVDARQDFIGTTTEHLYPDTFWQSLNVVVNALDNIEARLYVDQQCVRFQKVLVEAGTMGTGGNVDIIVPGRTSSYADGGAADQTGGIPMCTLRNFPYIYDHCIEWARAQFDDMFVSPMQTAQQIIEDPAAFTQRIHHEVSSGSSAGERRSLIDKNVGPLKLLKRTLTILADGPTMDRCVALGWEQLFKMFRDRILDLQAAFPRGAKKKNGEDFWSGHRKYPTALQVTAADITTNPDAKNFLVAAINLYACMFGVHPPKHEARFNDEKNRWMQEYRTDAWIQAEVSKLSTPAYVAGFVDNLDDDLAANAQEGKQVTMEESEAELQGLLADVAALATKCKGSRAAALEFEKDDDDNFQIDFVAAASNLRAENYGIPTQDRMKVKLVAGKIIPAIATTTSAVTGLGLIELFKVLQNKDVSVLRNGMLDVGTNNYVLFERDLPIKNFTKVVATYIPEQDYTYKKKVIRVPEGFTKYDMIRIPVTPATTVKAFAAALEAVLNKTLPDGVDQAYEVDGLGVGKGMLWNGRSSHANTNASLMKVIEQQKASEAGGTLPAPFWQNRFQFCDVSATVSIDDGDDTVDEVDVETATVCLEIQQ
Kind of experiment: Leishmania donovani Ubiquitin Activating Enzyme (LdE1). Format: functional. Conditions: 30 µM.

Experiment [3] deals with AMP-activated protein kinase, AMPK (Homo sapiens) (UniProt P54646+O43741+P54619+Q9UGJ0+Q9Y478+Q13131+Q9UGI9). Kind of experiment: AMP-dependent Kinase enzyme assay. An in vitro enzyme assay that detects ADP turnover that is directly proportional to AMPK activity. This uses naive AMPK that is activated during the assay with MK-8722. Conditions: 30 µM. Format: functional.

The target in experiment [4] is Sialic acid-binding Ig-like lectin 9 (Homo sapiens) (UniProt Q9Y336). Put plainly: Hs-Siglec9 ALPHAscreen SOP 20170721. The conditions noted are these: 10 µM. A general note: In Alpha technology, singlet oxygen from a donor bead excites a nearby acceptor bead.
A further experiment has as its system Trypanosoma cruzi. Put plainly: Trypanosoma cruzi phosphomannomutase and mannose-1-phosphate guanylyltransferase assay. Format: functional. The conditions noted are these: 10 µM.
Experiment [5] concerns the target T2, Arginase-2, mitochondrial (Homo sapiens) (UniProt P78540).
T2 sequence (whole entry): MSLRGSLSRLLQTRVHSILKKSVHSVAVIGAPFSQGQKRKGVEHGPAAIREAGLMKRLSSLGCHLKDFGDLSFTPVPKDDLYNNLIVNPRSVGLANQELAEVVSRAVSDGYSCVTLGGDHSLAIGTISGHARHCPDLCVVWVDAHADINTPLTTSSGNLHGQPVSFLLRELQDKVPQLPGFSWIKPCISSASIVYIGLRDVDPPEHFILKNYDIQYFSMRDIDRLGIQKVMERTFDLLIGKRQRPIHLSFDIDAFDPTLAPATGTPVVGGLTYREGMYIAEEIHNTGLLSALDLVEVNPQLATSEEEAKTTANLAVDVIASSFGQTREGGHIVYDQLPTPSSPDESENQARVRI
Kind of experiment: in vitro enzyme assay to detect the production of urea directly proportional to the activity of Arginase II. Note: in the data most compounds retested in dose-response had high values. Format: functional. The conditions noted are these: 33.3 µM.

The target in experiment [6] is T3, Proteasome subunit beta (Trypanosoma cruzi) (UniProt O96673).
T3 sequence (whole entry): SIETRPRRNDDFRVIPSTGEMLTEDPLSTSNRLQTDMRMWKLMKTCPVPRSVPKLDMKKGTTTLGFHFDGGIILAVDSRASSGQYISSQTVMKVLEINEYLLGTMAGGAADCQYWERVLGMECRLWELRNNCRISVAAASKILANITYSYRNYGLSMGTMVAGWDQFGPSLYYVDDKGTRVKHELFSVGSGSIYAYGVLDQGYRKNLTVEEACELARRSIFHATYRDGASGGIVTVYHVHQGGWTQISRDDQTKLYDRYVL
Put plainly: Trypanosoma cruzi proteasome chymotrypsin-like activity (TcProtChymo) assay. Note: in the data most compounds retested in dose-response had high values. Format: functional. Conditions: 9.37 µM.

The species named for the next experiment is Homo sapiens. Put plainly: To identify inhibition of the IFN signalling (Jak-Stat) pathway via expression of an eGFP reporter gene under the control of an IFN-stimulated response element (ISRE) containing MxA promoter. Format: functional. Conditions: 30 µM.
Experiment [7] has as its target T4, Tyrosyl-tRNA synthetase, putative (Trypanosoma cruzi (strain CL Brener)) (UniProt Q4DSP6).
T4 sequence (whole entry): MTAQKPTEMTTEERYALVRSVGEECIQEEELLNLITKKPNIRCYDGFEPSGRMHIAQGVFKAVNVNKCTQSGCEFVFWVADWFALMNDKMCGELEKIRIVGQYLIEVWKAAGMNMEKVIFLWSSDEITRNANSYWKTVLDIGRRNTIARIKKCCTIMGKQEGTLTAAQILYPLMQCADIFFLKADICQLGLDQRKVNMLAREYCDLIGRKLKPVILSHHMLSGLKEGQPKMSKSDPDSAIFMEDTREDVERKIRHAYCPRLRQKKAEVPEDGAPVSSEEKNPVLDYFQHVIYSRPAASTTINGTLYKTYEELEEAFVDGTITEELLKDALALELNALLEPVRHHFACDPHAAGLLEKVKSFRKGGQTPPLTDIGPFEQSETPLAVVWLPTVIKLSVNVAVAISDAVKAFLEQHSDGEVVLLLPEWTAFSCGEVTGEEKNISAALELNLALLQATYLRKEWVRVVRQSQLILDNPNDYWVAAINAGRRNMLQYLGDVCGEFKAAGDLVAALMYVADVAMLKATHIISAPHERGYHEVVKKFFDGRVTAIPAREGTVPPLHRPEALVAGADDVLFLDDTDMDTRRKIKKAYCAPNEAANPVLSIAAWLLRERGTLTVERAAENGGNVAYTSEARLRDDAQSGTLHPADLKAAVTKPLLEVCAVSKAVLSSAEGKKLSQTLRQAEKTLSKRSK
Kind of experiment: Trypanosoma cruzi tyrosyl tRNA synthetase (TcYRS) _High Tyrosine SOP. Note: in the data most compounds retested in dose-response had high values. Format: functional. The conditions noted are these: 30 µM.

Experiment [8] concerns the target T4, Tyrosyl-tRNA synthetase, putative (Trypanosoma cruzi (strain CL Brener)). Kind of experiment: Trypanosoma cruzi tyrosyl tRNA synthetase (TcYRS) SOP. Format: functional. Conditions: 30 µM.
Experiment [9] deals with Chromo domain-containing protein 1 (Saccharomyces cerevisiae (strain ATCC 204508 / S288c) (Baker's yeast)) (UniProt P32657). Kind of experiment: ScCHD-1 Enzyme Inhibition Assay. Note: in the data most compounds retested in dose-response had high values. Format: functional. Conditions: 30 µM.
Sequence of Chromo domain-containing protein 1 (Saccharomyces cerevisiae (strain ATCC 204508 / S288c) (Baker's yeast)) (P32657 whole entry, the tested form may be a part): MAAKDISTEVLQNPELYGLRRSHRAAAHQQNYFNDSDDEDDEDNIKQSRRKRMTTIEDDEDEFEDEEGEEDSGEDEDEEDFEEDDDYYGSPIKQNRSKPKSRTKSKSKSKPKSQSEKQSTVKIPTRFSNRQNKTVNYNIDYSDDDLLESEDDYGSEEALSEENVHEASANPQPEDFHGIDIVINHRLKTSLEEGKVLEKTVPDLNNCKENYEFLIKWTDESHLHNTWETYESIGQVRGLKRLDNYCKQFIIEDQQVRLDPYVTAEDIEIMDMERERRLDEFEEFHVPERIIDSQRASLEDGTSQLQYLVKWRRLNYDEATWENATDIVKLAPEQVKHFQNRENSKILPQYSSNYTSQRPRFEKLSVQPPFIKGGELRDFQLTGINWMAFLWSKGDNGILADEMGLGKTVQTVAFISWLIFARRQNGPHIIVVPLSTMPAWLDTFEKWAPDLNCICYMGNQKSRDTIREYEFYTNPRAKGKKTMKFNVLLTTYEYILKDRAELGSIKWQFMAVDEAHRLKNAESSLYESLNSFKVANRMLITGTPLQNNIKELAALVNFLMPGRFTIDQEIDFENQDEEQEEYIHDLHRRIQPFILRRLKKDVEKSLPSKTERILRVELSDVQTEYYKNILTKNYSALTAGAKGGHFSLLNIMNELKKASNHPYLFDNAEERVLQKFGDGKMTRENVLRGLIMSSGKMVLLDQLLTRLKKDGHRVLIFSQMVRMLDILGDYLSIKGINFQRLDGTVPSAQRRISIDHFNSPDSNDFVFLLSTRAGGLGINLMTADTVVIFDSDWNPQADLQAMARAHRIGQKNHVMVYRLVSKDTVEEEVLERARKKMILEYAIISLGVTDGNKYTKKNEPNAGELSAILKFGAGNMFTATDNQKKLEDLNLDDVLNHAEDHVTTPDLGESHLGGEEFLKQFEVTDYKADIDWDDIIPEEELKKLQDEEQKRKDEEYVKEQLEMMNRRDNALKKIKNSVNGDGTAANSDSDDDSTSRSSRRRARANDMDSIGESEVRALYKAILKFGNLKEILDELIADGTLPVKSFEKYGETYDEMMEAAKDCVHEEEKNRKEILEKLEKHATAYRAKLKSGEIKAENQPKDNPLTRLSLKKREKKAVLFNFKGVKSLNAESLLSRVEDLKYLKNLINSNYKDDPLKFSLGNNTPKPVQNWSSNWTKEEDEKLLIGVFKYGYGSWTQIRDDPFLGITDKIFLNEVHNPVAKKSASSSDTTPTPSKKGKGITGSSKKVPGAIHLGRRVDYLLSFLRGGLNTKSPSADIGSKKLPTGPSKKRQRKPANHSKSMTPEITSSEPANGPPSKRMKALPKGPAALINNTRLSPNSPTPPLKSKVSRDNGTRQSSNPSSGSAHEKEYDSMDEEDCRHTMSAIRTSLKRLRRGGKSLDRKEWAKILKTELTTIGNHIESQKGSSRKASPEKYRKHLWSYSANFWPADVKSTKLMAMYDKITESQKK

Sequence of Protein translocase subunit SecA (Escherichia coli (strain K12)) (P10408 whole entry): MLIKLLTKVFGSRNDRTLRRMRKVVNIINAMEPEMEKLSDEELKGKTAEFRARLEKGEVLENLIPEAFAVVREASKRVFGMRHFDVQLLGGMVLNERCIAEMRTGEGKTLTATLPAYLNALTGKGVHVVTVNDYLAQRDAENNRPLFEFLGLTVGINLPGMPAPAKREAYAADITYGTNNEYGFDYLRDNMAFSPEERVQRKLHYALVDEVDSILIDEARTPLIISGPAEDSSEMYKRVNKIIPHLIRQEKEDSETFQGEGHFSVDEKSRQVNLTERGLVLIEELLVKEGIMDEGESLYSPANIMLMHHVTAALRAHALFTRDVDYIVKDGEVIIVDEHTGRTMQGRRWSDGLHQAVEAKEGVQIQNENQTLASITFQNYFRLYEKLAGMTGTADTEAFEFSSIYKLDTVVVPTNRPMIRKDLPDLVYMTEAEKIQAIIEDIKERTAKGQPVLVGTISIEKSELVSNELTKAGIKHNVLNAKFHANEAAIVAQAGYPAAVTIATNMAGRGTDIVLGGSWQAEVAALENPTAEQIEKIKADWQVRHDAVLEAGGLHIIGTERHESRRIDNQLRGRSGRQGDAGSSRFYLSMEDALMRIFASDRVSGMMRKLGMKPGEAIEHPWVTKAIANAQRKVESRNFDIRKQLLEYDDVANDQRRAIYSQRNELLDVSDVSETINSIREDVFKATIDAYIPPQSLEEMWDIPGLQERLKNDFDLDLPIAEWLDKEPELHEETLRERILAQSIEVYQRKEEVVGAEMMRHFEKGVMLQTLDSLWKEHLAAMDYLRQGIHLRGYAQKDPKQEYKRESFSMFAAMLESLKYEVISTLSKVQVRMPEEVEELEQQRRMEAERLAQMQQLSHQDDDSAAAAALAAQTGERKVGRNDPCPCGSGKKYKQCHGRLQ
Sequence of Sialic acid-binding Ig-like lectin 9 (Homo sapiens) (Q9Y336 whole entry): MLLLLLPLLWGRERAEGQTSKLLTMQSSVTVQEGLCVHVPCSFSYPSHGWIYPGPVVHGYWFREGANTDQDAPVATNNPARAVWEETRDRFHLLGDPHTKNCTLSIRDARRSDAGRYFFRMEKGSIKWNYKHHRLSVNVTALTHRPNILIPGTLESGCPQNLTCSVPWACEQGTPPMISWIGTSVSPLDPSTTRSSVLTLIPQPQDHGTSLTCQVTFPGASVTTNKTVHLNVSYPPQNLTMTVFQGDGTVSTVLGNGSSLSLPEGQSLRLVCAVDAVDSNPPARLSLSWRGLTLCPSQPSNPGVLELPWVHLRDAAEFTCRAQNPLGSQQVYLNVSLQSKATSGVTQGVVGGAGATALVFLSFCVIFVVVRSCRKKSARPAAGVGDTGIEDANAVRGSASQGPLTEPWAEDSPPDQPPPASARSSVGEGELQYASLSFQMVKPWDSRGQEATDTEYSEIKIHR

In the case of `Cc1ccccc1CN1CCCN(C2CCOC2=O)CC1` (stereo not given), the Percent Effect in experiment [1] was -1.89%; in experiment [2] it was -18.9%; in experiment [3], -9.35%; in experiment [4], 10.9%; with Trypanosoma cruzi, -3.3%; in experiment [5] it was 1.2%. Also, the Percent Effect in experiment [6] stood at 10.4%; in the experiment filed under Homo sapiens it was 0.38%; in experiment [7], 2.46%; in experiment [8] it was 3.7%; in [9] it was 1.51%.
In the case of `CC1=N[C@@]2(CC[C@@H]3CN(S(=O)(=O)N(C)C)C[C@@H]32)C(=O)N1CC(C)C`, the Percent Effect was 1.29% in experiment [1]; 8.11% in experiment [2]; 2.53% in [3]; -13.6% in experiment [4]; -6.75% with Trypanosoma cruzi; 4.78% in [5]. In addition, the Percent Effect is 13.3% in experiment [6]; 6.52% in the experiment filed under Homo sapiens; 5.41% in [7]; 10.3% in experiment [8]; -5.11% in experiment [9].
Turning to `Cc1nc(CN2CCN(C(=O)COCc3ccccc3)CC2)no1`, the Percent Effect in [1] is -3.03%; in experiment [2] it was 5.41%; in experiment [3], -6.7%; in [4], 10.7%; with Trypanosoma cruzi, 5.96%; in experiment [5] it was 0.744%. The Percent Effect in experiment [6] is 9.19%; in the experiment listed under Homo sapiens, -1.99%; in experiment [7] it was -2.15%; in experiment [8], 3.7%; in experiment [9], -7.9%.
Regarding `Cc1nn(C)c(C)c1C1COCCN1C(=O)Cc1cccc(F)c1` (stereo not given), the Percent Effect was -0.171% in [1]; 13.7% in experiment [2]; -6.33% in experiment [3]; 3.58% in experiment [4]; -3.13% in the experiment with Trypanosoma cruzi; -1.82% in [5]. The Percent Effect is 17.6% in experiment [6]; 33.3% in the experiment filed under Homo sapiens; 1.07% in experiment [7]; 5% in experiment [8]; -4.69% in [9].
As for `c1ccc(CN2CCc3ncnc(-c4ccsc4)c3CC2)nc1`, the Percent Effect was -4.91% in [1]; 0% in experiment [2]; 2.79% in experiment [3]; 8.34% in [4]; -2.83% in the experiment on Trypanosoma cruzi; 5.41% in [5]. Further, the Percent Effect in experiment [6] is 22.7%; in the experiment listed under Homo sapiens it was -21%; in experiment [7], 2.16%; in experiment [8] it was 7.69%; in experiment [9], 3.65%.
Regarding `COc1cccc(C(=O)N2CCCC(c3cc(C)[nH]n3)C2)c1OC` (stereo not given), the Percent Effect in [1] was -3.02%; in experiment [2], 10.8%; in experiment [3], -3.74%; in experiment [4], -1.79%; in the experiment on Trypanosoma cruzi it was 8.4%; in experiment [5], -2.81%. In addition, the Percent Effect was 11.7% in experiment [6]; 17.4% in the experiment filed under Homo sapiens; 4.43% in experiment [7]; 16.1% in experiment [8]; -5.21% in experiment [9].
As to `CC(C)(C)C(=O)N1CCC(c2nc(O)cc(-c3ccccn3)n2)CC1`, the Percent Effect is -0.499% in [1]; 12.2% in experiment [2]; 8.91% in experiment [3]; -7.12% in experiment [4]; -0.79% in the experiment with Trypanosoma cruzi; -5.34% in experiment [5]. The Percent Effect in experiment [6] is 12%; in the experiment listed under Homo sapiens, 11.1%; in experiment [7], 2.15%; in experiment [8] it was 1.3%; in experiment [9], -8.6%.
Turning to `O=C(c1ccoc1)N1CCC2(CC1)C(=O)Nc1ccccc12`, the Percent Effect in experiment [1] was -2.34%; in experiment [2], 16.2%; in [3] it was -9.89%; in [4], 3.61%; in the experiment with Trypanosoma cruzi, 2.44%; in experiment [5], 6.2%. In addition, the Percent Effect was 5.06% in experiment [6]; 37.9% in the experiment listed under Homo sapiens; 8.6% in [7]; 18.5% in experiment [8]; -8.75% in experiment [9].
With `COc1ccc(C2=CCN(C(=O)CN(C)CC(N)=O)CC2)cc1`, the Percent Effect was -1.62% in experiment [1]; 5.06% in [2]; 0.216% in experiment [3]; -0.305% in experiment [4]; -19.4% in the experiment with Trypanosoma cruzi; 6.46% in experiment [5]. In addition, the Percent Effect in [6] was 9.42%; in the experiment listed under Homo sapiens, 16.9%; in experiment [7] it was 3.45%; in [8] it was 8.86%; in experiment [9] it was -6.22%.
On to `Cn1cc(C[C@H]2[C@H](N3CCOCC3)CCN2C(=O)c2ccco2)cn1`, for which the Percent Effect in experiment [1] was -7.84%; in experiment [2], 5.33%; in experiment [3] it was 7.06%; in [4], -0.822%; in the experiment with Trypanosoma cruzi it was -7.09%; in experiment [5], -0.699%. Besides, the Percent Effect in [6] is 7.49%; in the experiment filed under Homo sapiens it was 21.2%; in [7], 2.13%; in experiment [8], 6.41%; in experiment [9], -4.64%.
